Source: PubChem BioAssay (NCATS)
Results filed as inconclusive are left out. The source made the active and inactive calls. Calls follow the shape of the dose curve; as a rule, active = well fitted curve in the direction sought with a large enough effect; inconclusive = small, poorly fitted or top-dose-only effect, or another doubt; inactive = no such curve, though single readings can be large; an effect the other way counts as inactive or inconclusive.

Key:
[1] = Primary qHTS for inhibitors of La Crosse Virus (LACV) - induced cell death in SH-SY5Y cells (AID 1508616); settings: SH-SY5Y LACV cytopathicity rescue, ATP luminescence, 6 d; series mostly up to 9.63 µM;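 also: top concentration of the series differs between compounds; higher means more rescue of cells from virus-induced death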
Procedure, shortened: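 SH-SY5Y, 6000 cells/well; cpd via pin tool in DMSO; LACV 0.01 MOI; 6 d 37C 5% CO2; ATPLite, 5 min RT; luminescence normalized to ±virus DMSO controls.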

[2] = target: Calcium and integrin-binding protein 1 (Homo sapiens) (UniProt Q99828); assay: Validation qHTS for Identification of Calcium Integrin Binding protein 1 (CIB1) Competitor (AID 1508618); settings: CIB1-GST / FITC-alphaIIb peptide fluorescence polarization; series mostly up to 114 µM
Procedure, shortened: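 Fluorescence polarization with 1 uM CIB1-GST and 100 nM FITC-alphaIIb peptide in HEPES pH 7.4, NaCl, 5 mM CaCl2, Tween20. Compounds at up to 114 uM final, preincubated with protein 15 min; read after 15 min more at RT.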

[3] = Primary qHTS for small molecule stabilizers of the endoplasmic reticulum resident proteome: Secreted ER Calcium Modulated Protein (SERCaMP) assay (AID 1508630); settings: SH-SY5Y GLuc-SERCaMP (Gaussia luciferase released on ER calcium loss) secretion, thapsigargin, luminescence; series mostly up to 38.4 µM
Procedure, shortened: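 The SH-SY5Y reporter protocol was run at 3 concentrations up to 38.3 uM (primary) or 11 concentrations (follow-up): 16 h compound, 100 nM thapsigargin for 4 h, then extracellular luciferase luminescence.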

Papain (Carica papaya) = Papain (Carica papaya) (UniProt P00784); assay: Primary qHTS assay for inhibitors of the protease papain (AID 1645873); settings: papain Z-FR-AMC cleavage, AMC fluorescence; series mostly up to 49.8 µM;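 also: papain turnover of Z-FR-AMC read as the AMC fluorescence gain over 10 min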

Measured: Potency

Chain of Calcium and integrin-binding protein 1 (Homo sapiens) (Q99828 whole entry, looked up): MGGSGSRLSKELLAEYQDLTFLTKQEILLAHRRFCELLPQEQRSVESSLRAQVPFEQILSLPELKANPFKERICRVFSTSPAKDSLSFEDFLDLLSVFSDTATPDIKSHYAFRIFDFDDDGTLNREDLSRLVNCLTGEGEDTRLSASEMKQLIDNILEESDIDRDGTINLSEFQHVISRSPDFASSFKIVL
Chain of Papain (Carica papaya) (P00784 whole entry, looked up): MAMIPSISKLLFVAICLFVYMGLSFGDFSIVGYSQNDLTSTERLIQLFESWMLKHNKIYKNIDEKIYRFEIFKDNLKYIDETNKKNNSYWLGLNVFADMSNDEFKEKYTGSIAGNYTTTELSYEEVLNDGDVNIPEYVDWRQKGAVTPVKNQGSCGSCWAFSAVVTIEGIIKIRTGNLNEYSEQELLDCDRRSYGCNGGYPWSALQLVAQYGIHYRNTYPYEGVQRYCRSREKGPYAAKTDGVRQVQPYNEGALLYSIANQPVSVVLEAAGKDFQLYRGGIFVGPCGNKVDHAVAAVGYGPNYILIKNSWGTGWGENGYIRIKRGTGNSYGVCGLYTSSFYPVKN

c1ccc2c(c1)CCC[C@H]2Nc1nc2ccccc2[nH]1
inactive: [1] | [2] | [3] | Papain (Carica papaya)

CC(C)(C)c1ccc(/C=C/C(=O)Nc2ccc3c(c2)OCCO3)cc1
inactive: [1] | [2] | [3] | Papain (Carica papaya)

COc1cc(C(O)C(=O)O)ccc1O (stereo not given)
inactive: [1] | [2] | [3] | Papain (Carica papaya)

O=C(O)C1CCNCC1
inactive: [1] | [2] | [3] | Papain (Carica papaya)

CC(C)Cn1c(=O)n(C)c(=O)c2[nH]cnc21
inactive: [1] | [2] | [3] | Papain (Carica papaya)

N=C(N)SCCN
inactive: [1] | [2] | [3] | Papain (Carica papaya)

N[C@@H](CCCC(=O)O)C(=O)O
inactive: [1] | [2] | [3] | Papain (Carica papaya)

Cc1nc(N=Nc2ccc(C(=O)O)cc2)c(COP(=O)(O)O)c(C=O)c1O
inactive: [1] | [2] | [3] | Papain (Carica papaya)

O=C(O)c1cc2cc(F)ccc2[nH]1
inactive: [1] | [2] | [3] | Papain (Carica papaya)

C[C@H]1CC2C3CCC4=CC(=O)C=C[C@]4(C)[C@@]3(Cl)[C@@H](O)C[C@]2(C)[C@@]1(O)C(=O)CO (stereo not given in full)
inactive: [1] | [2] | [3] | Papain (Carica papaya)

CCCCCCC(=O)OC1CC(C)(C)NC(C)(C)C1
inactive: [1] | [2] | [3] | Papain (Carica papaya)

c1ccc2nc(C3=NCCN3)ccc2c1
inactive: [1] | [2] | [3] | Papain (Carica papaya)

COc1cc(N)c(Cl)cc1C(=O)OCCN1CCCCC1
inactive: [1] | [2] | [3] | Papain (Carica papaya)

NC1CONC1=O (stereo not given)
inactive: [1] | [2] | [3] | Papain (Carica papaya)

COc1cc(CNC(=O)CCCCCCC(C)C)ccc1O
inactive: [1] | [2] | [3] | Papain (Carica papaya)
